# According to PubChem BioAssay (NCI):
# About 83,000 compounds went through this panel and 20% of them were active in at least one assay; those are over-represented in the sample as a whole.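 Percent growth is the endpoint: 0 to 100 indicates growth inhibition (40 means 60% inhibition), 0 means no net growth, and negative values indicate cell death.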 Calls of active or inactive are those of the source.
# Test system: SK-MEL-5 melanoma
# Assay: NCI-60 one-dose screen, 48 h (100 = growth as untreated, 0 = no growth, -100 = all killed)
# Details: 10 µM unless noted
# Protocol: Growth inhibition of the SK-MEL-5 human tumor cell line is measured as a screen for anti-cancer activity. Cells are grown in 96 well plates and exposed to the test compound for 48 hours. Compounds are tested at a single concentration, which is 10^-5 M for most compounds. The reported endpoint is percent growth (GI% or GIPRCNT), where numbers from 0 - 100% represent growth inhibition, and numbers from -100% - 0 represent cell death. For example, a value of 40 represents 60% growth inhibition. A value of 0 means no net growth occurred over the course of the experiment. A value of -40 indicates 40% of cells at the beginning of the experiment died by the end of the experiment. A value of -100 means all cells are dead at the end of the experiment.
# NCI-60 Human Tumor Cell Lines Screen was performed using the standard one-dose NCI protocol, which is described in more detail at https://dtp.cancer.gov/discovery_development/nci-60/default.htm.
# Compounds with GIPRCNT values below 10 were considered active. Activity score was based on GIPRCNT using the following formula: […]
# Score is 0 for GIPRCNT values of 100 or above, 50 for GIPRCNT values of 0, and 100 for GIPRCNT values of -100.
row,Compound,growth
1,O=C1CCNC1,104% (inactive)
2,COc1ccc(Cn2cc3c(c2)-c2oncc2CC3)cc1OC,9.72% (active)
3,CCS(=O)(=O)OCCO[C@H]1Cc2cc3ccc(=O)oc3cc2OC1(C)C,101% (inactive)
4,CCCCCCCCCCCCCCCCCCOP(=O)(O)O,99.2% (inactive)
5,O=C(Nc1cccc2[nH]c(C(F)(F)F)nc12)c1ccc(F)cc1,69.5% (inactive)
6,CN1C(=O)C(=Cc2coc3ccc(Br)cc3c2=O)C(=O)N(C)C1=O,93.8% (inactive)
7,OCCN1CCCN(CCCN2c3ccccc3Sc3ccc(C(F)(F)F)cc32)CC1,36.3% (inactive)
8,O=C(/C(Br)=C/c1ccccc1)c1ccccc1,84.9% (inactive)
9,COc1ccc(-c2nc(N)n(C(=S)Nc3ccccc3)n2)cc1,94% (inactive)
10,Cc1ccc(C(=O)NN)cc1,108% (inactive)
11,COCC(=O)NNc1[nH]c(-c2ccc(OC)cc2)cc1C#N,117% (inactive)
12,O=C(N/N=C/c1cc(Cl)ccc1O)C(=O)N/N=C/c1cc(Cl)ccc1O,56.3% (inactive)
13,CCCCCCCCCCN1CC2CCCCC2C1 (stereo not given),49% (inactive)
14,O=C(NCCO)C(F)(F)F,115% (inactive)
15,CC(=O)Nc1ccc(CC#N)cc1Br,97.8% (inactive)
16,CCC(C)C1NC(=O)C(CCCCN)NC(=O)C(CCCCN)NC(=O)C(CC(C)C)NC(=O)C(CCCCN)NC(=O)C(C(C)CC)NC(=O)C(C(C)C)NC(=O)C(C(C)CC)NC(=O)C(CCCCN)NC(=O)C(CCCCN)NC(=O)C(C)NC(=O)C(CCCCN)NC(=O)C(CC(C)C)NC1=O (stereo not given),2.11% (active)
17,CC1=NN(c2cccc(Cl)c2)C(=O)/C1=C\c1cn(-c2nc(N3CCOCC3)nc(N3CCOCC3)n2)c2ccccc12,101% (inactive)
18,COc1ccc(-c2nc(SCC(C)C)nc(Nc3ccccc3)c2C#N)cc1,96.7% (inactive)
19,COc1ccc(-c2nc(Nc3nc4ccccc4[nH]3)nc(N)c2C#N)cc1,95.3% (inactive)
20,Cc1ncc(C(=O)Nc2ccc(CN3CCN(C)CC3)c(C(F)(F)F)c2)cc1C#Cc1c(N)ncc2ccccc12,-99.6% (active)

row,Compound,growth
1,CC(=O)N(N=O)c1ccc([N+](=O)[O-])cc1Cl,18.6% (inactive)
2,Cc1ccccc1-n1c(C)nc2cc(NC(=O)c3ccc(Cl)cc3)ccc2c1=O,0.858% (active)
3,COc1ccc2nc3cc(Cl)ccc3c(NCCCNC(C)=O)c2c1,23.5% (inactive)
4,O=C(Nc1ccccc1)Nc1ccc(Nc2ncnc3sc4c(c23)CCCC4)cc1,97.3% (inactive)
5,Oc1ccccc1\C=N/N=C/C=C/c1ccccc1,97.4% (inactive)
6,CCCCCCCCCCCCOC(=O)/C=C\C(=O)NC(N)=O,99.6% (inactive)
7,CC(C)CCCCCOC(=O)c1ccccc1SSc1ccccc1C(=O)OCCCCCC(C)C,96.2% (inactive)
8,COc1cc(CCNc2cnc3cc(N)cc(N)c3n2)cc(OC)c1,103% (inactive)
9,C[C@]12C=CC(=O)C=C1[C@@H](F)C[C@@H]1[C@@H]2[C@@H](O)C[C@@]2(C)[C@H]1CC[C@]2(O)C(=O)CO,120% (inactive)
10,CC(C)OC(=O)[C@H](C)N[P@@](=O)(OC[C@@]1(C)O[C@@H](n2cc(F)c(N)nc2=O)C[C@@H]1O[P@](=O)(N[C@@H](C)C(=O)OC(C)C)Oc1ccccc1)Oc1ccccc1,90.6% (inactive)
11,CC(=O)c1ccc2c(c1)c1ccccc1n2C,103% (inactive)
12,CCN(CC)c1ccc2nc3ccc(N=Nc4ccc(O)cc4)cc3[n+](-c3ccccc3)c2c1,46.3% (inactive)
13,CCC(C)C1NC(=O)C(CC(C)C)NC(=O)C(C)NC(=O)C(C(C)C)NC(=O)C(CCCCN)NC(=O)C(CC(C)C)NC(=O)C(C(C)C)NC(=O)[C@H](C)NC(=O)C(C(C)CC)NC(=O)C(CCCN=C(N)N)NC(=O)C(CCCCN)NC(=O)C(CCCN=C(N)N)NC(=O)C(CCCCN)NC(=O)C([C@H](C)CC)NC(=O)C(CCCCN)NC1=O (stereo not given in full),1.67% (active)
14,CC(C)OC(=O)c1ccc2n1CCCc1cnc(Nc3ccccc3)nc1-2,61.1% (inactive)
15,CCCCCCCCCCCCCCCCCC(=O)Nc1ccc(O)cc1,105% (inactive)
16,Ic1ccc(SSc2ccc(I)cc2)cc1,90.8% (inactive)
17,CC(=O)Oc1cc2ccccc2cc1C(C)C,101% (inactive)
18,O=C(/C=C/c1ccc(Cl)cc1)c1ccc(Cl)cc1,97.3% (inactive)
19,O=c1c2c(c3ccccc3n1-c1ccccc1)NC(=S)NC2c1ccc(Cl)cc1 (stereo not given),1.08% (active)
20,CC(=O)Nc1nc(C)c(C(=O)NNC(=O)Nc2ccccc2)s1,97% (inactive)
